Measurements: PubChem BioAssay (NCATS)
Where “and” joins values, the source holds several entries; their conditions need not be identical. Equal values may be shown once. Records with an inconclusive call do not appear. Calls of active or inactive are those of the source. The call rests on the fitted dose curve; in most records, active means well fitted inhibition curve with a large enough effect; inconclusive means small, poorly fitted or top-dose-only effect; inactive means flat fitted curve, though single readings scatter.

Assays:
JCK = assay: qHTS profiling for inhibitors of Plasmodium falciparum proliferation (AID 504749);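 further: 0% = DMSO vehicle and full inhibition = artemisinin control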; conditions: P. falciparum in erythrocytes, SYBR Green DNA, 72 h; series mostly up to 28.7 µM
Summary of the method: (§1)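 Readout was DNA-dye fluorescence from lysed cultures, ex 485/em 535 nm. Parasitized red cells had grown 72 h with compound; data scaled between 0.29 uM artemisinin and DMSO wells and corrected using vehicle-only plates.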

N140 = assay: as above; conditions: P. falciparum in erythrocytes, SYBR Green DNA, 72 h; series mostly up to 28.7 µM
Summary of the method: as §1

P93_24 = assay: as above; conditions: P. falciparum in erythrocytes, SYBR Green DNA, 72 h; series mostly up to 28.7 µM
Summary of the method: as §1

P94_40 = assay: as above; conditions: P. falciparum in erythrocytes, SYBR Green DNA, 72 h; series mostly up to 28.7 µM
Summary of the method: as §1

PAD = assay: as above; conditions: P. falciparum in erythrocytes, SYBR Green DNA, 72 h; series mostly up to 28.7 µM
Summary of the method: as §1

PC15 = assay: as above; conditions: P. falciparum in erythrocytes, SYBR Green DNA, 72 h; series mostly up to 28.7 µM
Summary of the method: as §1

PC26 = assay: as above; conditions: P. falciparum in erythrocytes, SYBR Green DNA, 72 h; series mostly up to 28.7 µM
Summary of the method: as §1

PC49 = assay: as above; conditions: P. falciparum in erythrocytes, SYBR Green DNA, 72 h; series mostly up to 28.7 µM
Summary of the method: as §1

SC27B = assay: as above; conditions: P. falciparum in erythrocytes, SYBR Green DNA, 72 h; series mostly up to 28.7 µM
Summary of the method: as §1

TAB109 = assay: as above; conditions: P. falciparum in erythrocytes, SYBR Green DNA, 72 h; series mostly up to 28.7 µM
Summary of the method: as §1

TAB113 = assay: as above; conditions: P. falciparum in erythrocytes, SYBR Green DNA, 72 h; series mostly up to 28.7 µM
Summary of the method: as §1

TAB165 = assay: as above; conditions: P. falciparum in erythrocytes, SYBR Green DNA, 72 h; series mostly up to 28.7 µM
Summary of the method: as §1

W2 = assay: as above; conditions: P. falciparum in erythrocytes, SYBR Green DNA, 72 h; series mostly up to 28.7 µM
Summary of the method: as §1

CRL-7250 = normal cell line; assay: Cytotoxic Profiling of Annotated Libraries Using Quantitative High-Throughput Screening (AID 1296008); conditions: Five cell lines viability, CellTiter-Glo ATP luminescence, 48-72 h; max response: hits give low values; further: potency means the concentration at half of the fitted maximal effect; on max response: on the % scale 0 is the no-effect control and ±100 the full control effect
Summary of the method: (§2)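 Cells exposed to compounds for 48 or 72 hr at 37 degrees Celsius. Viability read as ATP-coupled luminescence with CellTiter-Glo after 10 min at room temperature.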

HEK293 = assay: as above; conditions: Five cell lines viability, CellTiter-Glo ATP luminescence, 48-72 h; max response: hits give low values
Summary of the method: as §2

HaCat [1] = assay: as above; conditions: Five cell lines viability, CellTiter-Glo ATP luminescence, 48-72 h; max response: hits give low values
Summary of the method: as §2

KB-3-1 = assay: as above; conditions: Five cell lines viability, CellTiter-Glo ATP luminescence, 48-72 h; max response: hits give low values
Summary of the method: as §2

NIH3T3 = assay: as above; conditions: Five cell lines viability, CellTiter-Glo ATP luminescence, 48-72 h; max response: hits give low values
Summary of the method: as §2

HACAT [2] = assay: qHTS assay to identify novel small-molecules to repurpose for Merkel cell carcinoma treatment (AID 1296009); conditions: MCC and control cell lines, CellTiter-Glo viability, 72 h; at 44.8 µM (top of the series) unless noted
Summary of the method: (§3)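 Cells were incubated with compound for 72 hr at 37 degree celsius before CellTiter-Glo addition. Luminescence was normalized with no-cell wells as full cytotoxicity and DMSO as baseline.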

HEK293T = assay: as above; conditions: MCC and control cell lines, CellTiter-Glo viability, 72 h; at 44.8 µM (top of the series) unless noted
Summary of the method: as §3
Further: nearly all actives have a fitted effect of over 60% in size.

Cc1cc2cc3c(C)cc(=O)oc3c(C)c2o1
inactive: Potency (JCK) | Potency (N140) | Potency (P93_24) | Potency (P94_40) | Potency (PAD) | Potency (PC15) | Potency (PC26) | Potency (PC49) | Potency (SC27B) | Potency (TAB109) | Potency (TAB113) | Potency (TAB165) | Potency (W2) | max response (CRL-7250) 4.53% and -2.29% | max response (HEK293) -0.492% | outcome (HEK293) | max response (HaCat [1]) -8.67% | outcome (HaCat [1]) | max response (KB-3-1) -3.63% | outcome (KB-3-1) | max response (NIH3T3) -1.93% | outcome (NIH3T3) | outcome (HACAT [2]) | outcome (HEK293T)

CC(=O)NC[C@H]1CN(c2ccc(N3CCOCC3)c(F)c2)C(=O)O1
active: Potency (HEK293) 13.2 µM
inactive: max response (CRL-7250) -4.05% | outcome (CRL-7250) | max response (HaCat [1]) -2.3% | outcome (HaCat [1]) | max response (KB-3-1) -15.9% and -9.99% and -3.52% | max response (NIH3T3) -16% and 2.14% | outcome (HACAT [2])

CN(C)[C@@H](CCOc1cccc2ccccc12)c1ccccc1
inactive: max response (CRL-7250) -9.42% | outcome (CRL-7250) | max response (HaCat [1]) 4.48% | outcome (HaCat [1]) | max response (NIH3T3) -1.45% and -13.3% | outcome (HACAT [2])

CCOC(=O)C1=C(O)C(=O)N(Cc2ccccc2)C1
inactive: max response (CRL-7250) 2.77% | max response (HEK293) -14.6% | max response (HaCat [1]) 2.45% | max response (KB-3-1) 3.01% | outcome (NIH3T3)

CC(C)c1ccc2oc3nc(N)c(C(=O)O)cc3c(=O)c2c1
inactive: Potency (JCK) | Potency (N140) | Potency (P93_24) | Potency (P94_40) | Potency (PC15) | Potency (PC26) | Potency (PC49) | Potency (TAB109) | Potency (TAB165) | outcome (CRL-7250) | max response (HEK293) 4.19% and -0.504% | max response (HaCat [1]) -17.6% | outcome (HaCat [1]) | max response (KB-3-1) -4.86% | outcome (KB-3-1) | max response (NIH3T3) -24.8% and -20.9% | outcome (HACAT [2])

Oc1ccc(OCc2ccccc2)cc1
inactive: Potency (JCK) | Potency (N140) | Potency (P93_24) | Potency (P94_40) | Potency (PAD) | Potency (PC15) | Potency (PC26) | Potency (PC49) | Potency (SC27B) | Potency (TAB109) | Potency (TAB113) | Potency (TAB165) | max response (CRL-7250) -0.407% and -9.61% | max response (HEK293) -5.94% and -19.5% | max response (HaCat [1]) -14% and -4.74% | max response (KB-3-1) 45.1% | outcome (KB-3-1) | outcome (NIH3T3)
